Test [1] in a line: NCI Yeast Anticancer Drug Screen. Data for the rad50 strain (AID 155).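 Note: 0% = growth of vehicle-only cultures of the same strain.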 As to conditions: S. cerevisiae rad50 strain growth inhibition; at 50.0 µM; stronger effect = higher value. Summed up: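 DNA repair mutant yeast, compound exposure, growth read-out; inhibition is taken relative to vehicle.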
Test [2] is described as follows: NCI Yeast Anticancer Drug Screen. Data for the mec2-1 strain (AID 157). As to conditions: S. cerevisiae mec2-1 strain, at 50.0 µM, stronger effect = higher value. The method, boiled down:
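Strain: mec2-1 (DNA repair/cell cycle alteration). Compound exposure, then growth measured; inhibition expressed relative to vehicle.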

Test [3] in a line: NCI Yeast Anticancer Drug Screen. Data for the sgs1 mgt1 strain (AID 161).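 Note: 0% = growth of cultures given vehicle only.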 Conditions: S. cerevisiae sgs1 mgt1 strain, at 50.0 µM, stronger effect = higher value. Summed up:
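Mutant yeast exposed to compound; growth scored against vehicle-only wells.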

A short description of test [4]: NCI Yeast Anticancer Drug Screen. Data for the cln2 rad14 strain (AID 165).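 Note: 0% = growth equal to vehicle treated cultures.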 As to conditions: S. cerevisiae cln2 rad14 strain, at 50.0 µM, stronger effect = higher value. The method, boiled down: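 Compounds are applied to the cln2 rad14 yeast strain, and growth is then compared with that of vehicle-treated cultures to give inhibition.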
Test [5] is described as follows: NCI Yeast Anticancer Drug Screen. Data for the bub3 strain (AID 167). As to conditions: S. cerevisiae bub3 mutant strain, at 50.0 µM, stronger effect = higher value. The method, boiled down:
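In this screen, a yeast mutant lacking normal mitotic checkpoint function is challenged with compound. Relative growth versus vehicle gives the inhibition value.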

The nature of test [6]: NCI Yeast Anticancer Drug Screen. Data for the mlh1 rad18 strain (AID 175). As to conditions: S. cerevisiae mlh1 rad18 strain growth inhibition; at 50.0 µM; stronger effect = higher value. The method, boiled down: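 Read-out is yeast growth inhibition, calculated against vehicle-only controls. The compound was applied to a strain engineered with DNA damage repair alterations.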

Molecules are shown by their SMILES. About 79,000 compounds went through this panel and 15% of them were active in at least one assay; those are over-represented in the sample as a whole. Unmarked numbers belong to inactive results. Active and inactive are the calls of the source. Cut-off read from the data, not from the text of the source: active = growth inhibition above about 70%; inactive = the rest.

On to `O=[N+]([O-])c1ccc(F)cc1`, for which the growth inhibition is -1.3% in test [1]; 5.25% in test [2]; 2.3% in test [3]; -17.4% in test [4]; 7.15% in test [5]; 4.75% in test [6].

As to `O=[N+]([O-])c1ccc(CS(=O)(=O)c2cccs2)o1`, the growth inhibition was 39% in test [1]; 12.8% in test [2]; 19.1% in test [3]; -6.25% in test [4]; 19.5% in test [5]; 16.6% in test [6].

In the case of `COc1ccc(-c2c(O)c3cccc(-c4ccccc4)c3oc2=O)cc1`, the growth inhibition in test [1] is 2.7%; in test [2] it was 6.7%; in test [3], -2.9%; in test [4], 2.95%; in test [5], 15%; in test [6], 7.5%.

On to `CCc1cn(O)c(C)cc1=N`, for which the growth inhibition in test [1] was 25.3%; in test [2], 11.1%; in test [3] it was 6.15%; in test [4] it was 5.8%; in test [5], 12%; in test [6] it was 21.1%.

As to `CC1(C)Oc2ccc3c(=O)c(-c4ccccc4)c(-c4ccccc4)oc3c2C1C(=O)O` (stereo unspecified), the growth inhibition in test [1] was 12.5%; in test [2], -1.35%; in test [3], -17.6%; in test [4] it was 12.8%; in test [5], 0.25%; in test [6] it was 10.8%.

Turning to `c1ccc2cc(N=Nc3cccc4ccccc34)ccc2c1`, the growth inhibition was -10.5% in test [1]; -17.9% in test [2]; 1.15% in test [3]; -19% in test [4]; 1.1% in test [5]; -7.75% in test [6].

With `O=C(NC12CC3CC(NC(=O)c4ccccc4)(CC(C1)c1ccccc13)C2)c1ccccc1`, the growth inhibition was 42.9% in test [1]; 40.2% in test [2]; 57.4% in test [3]; 27.4% in test [4]; 52.5% in test [5]; 38.4% in test [6].

As to `CC1(C)O[C@H]2Cn3c(c(C#N)c4ccccc43)[C@H]2O1`, the growth inhibition in test [1] is 11.2%; in test [2], -38.4%; in test [3], 15.8%; in test [4], -11.1%; in test [5], 42.1%; in test [6], -21.2%.

As to `O=P(Nc1cccc(Cl)c1)(Nc1cccc(Cl)c1)c1ccccc1`, the growth inhibition in test [1] is 96.8% (active); in test [2] it was 74.1% (active); in test [3], 96.9% (active); in test [4] it was 76.7% (active); in test [5], 85.3% (active); in test [6] it was 95.8% (active).

Regarding `Cc1c(C2CCC(=O)C2)c2ccccc2n1C` (stereo unspecified), the growth inhibition in test [1] is -3.05%; in test [2] it was -23.3%; in test [3] it was -4.6%; in test [4], 15.4%; in test [5], 2.1%; in test [6] it was 3.5%.

As to `CCOC(=O)C1=C(C(=O)c2ccc(OC)cc2)C(c2cccc([N+](=O)[O-])c2)C(C(=O)c2ccc(OC)cc2)=C(C(=O)OCC)N1`, the growth inhibition in test [1] is -30.8%; in test [2] it was -1.6%; in test [3], -2.5%; in test [4] it was -2.85%; in test [5], -6.45%; in test [6], 2%.

With `Cc1ccc(NC(=O)OCC2CC3C=CC2C3)cc1` (stereo unspecified), the growth inhibition in test [1] is 95.5% (active); in test [2], 98.8% (active); in test [3] it was 99% (active); in test [4] it was 96.3% (active); in test [5], 95.2% (active); in test [6], 97.7% (active).

As to `COC(=O)NC(C(F)(F)F)(C(F)(F)F)P1(=O)OCCCO1`, the growth inhibition is 54.5% in test [1]; 59.9% in test [2]; 26.3% in test [3]; 43% in test [4]; 54% in test [5]; 37.6% in test [6].

In the case of `CN1CCCN(C(=O)N(c2ccccc2)c2ccccc2)CC1`, the growth inhibition in test [1] was -19.3%; in test [2] it was -12.8%; in test [3], 7.45%; in test [4], -3.6%; in test [5], -5.65%; in test [6] it was 7.4%.

Consider `O=C(OCc1ccccc1)C1(N2CN(C3(C(=O)OCc4ccccc4)CCCC3)CN(C3(C(=O)OCc4ccccc4)CCCC3)C2)CCCC1`, for which the growth inhibition in test [1] was -8.05%; in test [2], -5.7%; in test [3], 2.25%; in test [4], 16.9%; in test [5], 13.5%; in test [6], 2.15%.

On to `CCOCCC(C)(OCC)OCC`, for which the growth inhibition is -11.8% in test [1]; -36.1% in test [2]; -7% in test [3]; 15.7% in test [4]; -3.65% in test [5]; -5.3% in test [6].

For the molecule `Cc1ccc(N)cc1S(=O)(=O)O`, the growth inhibition in test [1] is 29.8%; in test [2] it was -10.6%; in test [3] it was -9.45%; in test [4] it was -14.8%; in test [5] it was 3%; in test [6], 21.6%.

For the molecule `CCOC(=O)C(=CN(C)c1ccc([N+](=O)[O-])cc1)C(=O)OCC`, the growth inhibition in test [1] was 0.15%; in test [2], 6.65%; in test [3], 15.6%; in test [4] it was 12.1%; in test [5], 24.4%; in test [6] it was 15.5%.

Turning to `Cc1ccccc1NC(=O)/C(C#N)=N\Nc1nc[nH]c1C(N)=O`, the growth inhibition in test [1] is -33.7%; in test [2], -22.6%; in test [3], -11.8%; in test [4] it was 6.2%; in test [5], -45.9%; in test [6] it was 13.1%.

Consider `c1csc(-c2cc(-c3ccsc3)c(-c3ccsc3)s2)c1`, for which the growth inhibition was -37.5% in test [1]; -48.4% in test [2]; -33.6% in test [3]; -5.35% in test [4]; -15.9% in test [5]; -8.6% in test [6].

In the case of `CCCCN(CCCC)C(=O)/C=C\C(=O)O`, the growth inhibition in test [1] is -6.6%; in test [2] it was 1%; in test [3], -0.2%; in test [4] it was 28.1%; in test [5] it was -1.2%; in test [6], 4.9%.

The values are drawn from PubChem BioAssay (NCI).
